Assay outcomes (PubChem)
The list is not random: actives were taken first. Their share in the collection is about 3%.
esBAF inh: inhibitors of esBAF chromatin remodeling in mouse ES cells | 350,000 tested, 2% active | Bmi1-luciferase knock-in reporter, 24 h; 100% = twice the neutral-well signal | reporter increase, % at 12.5 µM; in the data active = activation above about 40%; inconclusive = no clear call, values can overlap the other calls;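 also: a rise in the Bmi1 reporter signal indicates esBAF inhibition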
Vif imaging: blocks HIV Vif function. HEK293T cells, Vif self-association by quenched fluorescence, imaging, 24 h. inhibition, % at 7.49 µM. 340,000 tested, 0.35% active. AID 602346; in the data active = inhibition above about 50%, passing the limit was not always enough; inconclusive = no clear call, values can overlap the other calls; inactive = below about 31%
MITF act: increases MITF-driven TRPM1 promoter luciferase signal; activation, % at 12.5 µM; 300,000 tested, 0.75% active; AID 588334; SK-MEL-5 TRPM1-promoter luciferase, 24 h; % of positive control, neutral wells = 0;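 active = mean activation of at least 80% with every replicate also reaching 80%; inconclusive = mean reaches 80% but some replicate falls short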
PfHsp90 yeast 2: inhibits growth of yeast expressing Plasmodium falciparum Hsp90 | S. cerevisiae expressing PfHsp90, BacTiter-Glo ATP, 48 h; yeast lacking PDR1 and PDR3 efflux regulators | inhibition, % at 9.4 µM | 310,000 tested, 0.32% active;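 active = every replicate shows inhibition above about 80%, whatever the replicate mean, limit read from the data; inconclusive = mean inhibition reaches the set limit but some replicate falls short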
Wnt bcat act: activates Wnt/beta-catenin signaling in a reporter cell assay. activator, plate reader. 300,000 tested, 1.2% active. activation, % at 9.35 µM; in the data active = activation above about 30%, passing the limit was not always enough; inconclusive = no clear call, values can overlap the other calls
Glyco luc inh: N-linked glycosylation inhibition. D54 ERlucT glycosylation luciferase reporter, 24 h; percent of 100 nM tunicamycin response. reporter increase, % at 12.5 µM. 360,000 tested, 0.23% active;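 active = mean luciferase reporter signal, scaled so untreated is 0 and the glycosylation-blocking control 100, at or above a set limit in every replicate; inconclusive = mean reaches the limit but not every replicate does; inactive = mean below the limit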;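 also: luciferase carries N-glycosylation sites so blocking glycosylation raises the light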
Each line names hits and unclear results; the compound was inactive in the other large screens.

COc1ccccc1C1=NOC(C)(c2sc(-c3ccc(Cl)cc3)nc2C)C1 (stereo unspecified)	esBAF inh 42.8
C/C(=N/OC(=O)C1CC1)c1cc(-c2ccc(Cl)cc2)no1	MITF act 89 (no result: esBAF inh)
Cc1ccc(S(=O)(=O)Nc2c(C)nc3nc(C)[nH]n3c2=O)c(C)c1	Vif imaging 64
Cc1ccc2c(c1)COc1c3ccc(C(=O)O)cc3nn1-2	none (no result: Vif imaging)
CCOC(=O)c1sc(Nc2ccc(C)cc2C)nc1C	none
Cc1[nH]c2ccccc2c1C(=O)C(=O)Nc1ccc2c(c1)OCO2	esBAF inh 52
CCC(=O)C1=C(O)C(c2cccc(Oc3ccccc3)c2)CCC1=O (stereo unspecified)	none
COc1ccc(Nc2nc(N3CCCCC3)c3ccccc3n2)cc1	none (no result: Vif imaging, Wnt bcat act)
CCn1cnc2cc(NC(=O)c3cccs3)ccc21	MITF act 95
O=C(CSc1nc(-c2ccccc2)c(-c2ccccc2)o1)NC1CCS(=O)(=O)C1 (stereo unspecified)	none (no result: esBAF inh)
N#CCC(=O)Nc1ccc(C(=O)OCC(=O)c2ccc3c(c2)OCO3)cc1	esBAF inh 46.6, Wnt bcat act 39.1
Cc1ccc(C(=O)NNc2ncnc3c2cnn3C)cc1	none
COc1ccc(CC(=O)Nc2ccc(-c3cn4cccc(C)c4n3)cc2)cc1OC	none (no result: Wnt bcat act)
O=C(O)CC1=C(O)C(=O)N(c2ccccc2)C1c1ccccc1 (stereo unspecified)	none
COc1ccc(-c2noc(C3CCCN(C(=O)Nc4ccccc4)C3)n2)cc1 (stereo unspecified)	esBAF inh 59.1
Oc1ccc(Cl)cc1-c1cc(-c2ccccc2)n[nH]1	none
C[C@H](CO)N1C[C@H](C)[C@@H](CN(C)C(=O)c2ccccn2)Oc2cc(C3=CCCC3)ccc2S1(=O)=O	none (no result: Vif imaging, MITF act, PfHsp90 yeast 2, Wnt bcat act, Glyco luc inh)
Clc1cc(Cl)c2nc(N3CCCCC3)sc2c1	esBAF inh 53, Wnt bcat act 60
COc1ccc(NC(=O)CNC(=O)Cc2ccccc2)cc1	none
O=C(NCc1ccco1)c1cc2ccccc2o1	none
COc1ccc(Nc2nc(-c3ccc(OC)cc3)cs2)cc1	MITF act 94 (no result: esBAF inh)
CC(C)Cc1ccc(/C=C/C(=O)N2CCOCC2)cc1	esBAF inh 52, MITF act 103
COc1cccc2cc(C(=O)N3CCCCC3C)c(=O)oc12 (stereo unspecified)	none (no result: Vif imaging, Wnt bcat act)
C(=C\c1ccccc1)/C=N/Nc1nc2ccccc2[nH]1	Wnt bcat act 90 (no result: esBAF inh)
O=C(COc1ccccc1Cl)c1ccc[nH]1	none (no result: esBAF inh)
Cc1ccc(OCc2cc(C(=O)NCCc3cccnc3)no2)cc1C	esBAF inh 58
COc1ccc(N=Nc2[nH]c3ccc(C)cc3c2O)cc1	none (no result: esBAF inh, Wnt bcat act)
CCOC(=O)N1CCN(C(=O)c2cc3c(=O)n4cccc(C)c4nc3s2)CC1	none
O=S(=O)(NC1CCc2ccccc21)c1ccccc1 (stereo unspecified)	none (no result: MITF act, PfHsp90 yeast 2)
Cc1ccc(N=Cc2cc(Cc3ccccc3Cl)cc([N+](=O)[O-])c2O)c(O)c1	PfHsp90 yeast 2 111 (no result: esBAF inh, Wnt bcat act)
CCOC(=O)c1c(C)[nH]c(C(=O)NNC(=O)c2ccc(Br)cc2)c1C	none
CC(=O)CSc1ncnc2c1cnn2-c1ccccc1	Wnt bcat act 42
COc1ccc(C)cc1-n1nc2ccccc2n1	none
NC(=N\N=Cc1ccccc1)/C(N)=N/N=Cc1ccccc1	esBAF inh 49.7, Vif imaging inconclusive (no result: MITF act, PfHsp90 yeast 2)
O=C(Nc1ccc2oc(-c3cccnc3)nc2c1)c1ccc([N+](=O)[O-])o1	Glyco luc inh 34.9 (no result: esBAF inh)
O=C(NCC1CC1)c1ccc2c3n(nc2c1)-c1ccccc1CO3	Wnt bcat act 45.9 (no result: PfHsp90 yeast 2)
Cc1ccc(NCc2ccccc2O)cc1	esBAF inh 49 (no result: PfHsp90 yeast 2, Wnt bcat act)
O=C(Nc1ccncc1)Nc1cccc(Cl)c1	none (no result: Vif imaging)
C[n+]1c(-c2ccccc2)sc([S-])c1-c1ccccc1	Wnt bcat act 44.5 (no result: esBAF inh, MITF act, PfHsp90 yeast 2)
CCN1CCc2c(sc(NC(=S)NC(=O)c3ccc(Cl)cc3)c2C(N)=O)C1	Vif imaging 50.8 (no result: esBAF inh, MITF act)
CCNC(=O)C(=O)NCC(c1cccs1)S(=O)(=O)c1ccc(C)cc1 (stereo unspecified)	none
O=C(Nc1nnc(Cc2ccccc2)s1)Nc1ccccc1F	esBAF inh 53
Cn1c(=O)c2c(nc(SCc3ccc(F)cc3)n2C)n(C)c1=O	none
CSc1nc(Sc2ccccc2)c2ccccc2n1	none (no result: Wnt bcat act)
Cc1nn(-c2ccccc2)c(Cl)c1/C=N/Nc1nc2ccccc2[nH]1	Glyco luc inh 66 (no result: esBAF inh)
COc1cccc(C(=O)Nc2cccc3cccnc23)c1OC	esBAF inh 43 (no result: Wnt bcat act)
C=CCn1c(N)c(C(=O)Nc2ccc(C)cc2)sc1=S	esBAF inh 51.2 (no result: Vif imaging, Wnt bcat act)
COc1ccc(CCn2c(=N)c(C(=O)NCC3CCCO3)cc3c(=O)n4cccc(C)c4nc32)cc1 (stereo unspecified)	Glyco luc inh 41
O=C(O)/C=C/c1ccc(Oc2ncccn2)cc1	none (no result: MITF act)
Cc1ccc(S(=O)(=O)N(C)C[C@@H]2Oc3ccc(NC(=O)Cc4ccccc4)cc3CC(=O)N([C@@H](C)CO)C[C@@H]2C)cc1	none (no result: Vif imaging, MITF act, PfHsp90 yeast 2, Wnt bcat act, Glyco luc inh)
O=c1oc2ccccc2c(Nc2ccc(F)cc2)c1[N+](=O)[O-]	none (no result: esBAF inh)
O=C(Nc1cccc(-n2cnnn2)c1)c1ccco1	none
CCC(C)(C)NC(=S)Nc1ccc(-c2nc3ccc(C)cc3s2)cc1	none (no result: esBAF inh)
COc1ccc(C(=O)C(OC(=O)c2ccccc2Cl)c2ccccc2)cc1 (stereo unspecified)	none (no result: esBAF inh, Wnt bcat act)
Cc1ccc(-c2ccc(CCC(=O)O)n2NC(N)=S)cc1	none (no result: esBAF inh, Wnt bcat act)
CCCCn1c(SCC(=O)Nc2nnc(C(C)C)s2)nc2c1c(=O)n(C)c(=O)n2C	Vif imaging 52.0
C(=C\c1nc(-c2ccncc2)no1)/c1ccccc1	Wnt bcat act 40
O=C(NCc1ccco1)c1cc2c(s1)CCCCC2	esBAF inh 56.8
CC1=CN2C(=N)/C(=C/c3ccco3)C(=O)N=C2S1	none (no result: esBAF inh)
CSc1nc2cc(Oc3cccc(Cl)c3Cl)c(Cl)cc2[nH]1	PfHsp90 yeast 2 109.0
S=C(Nc1ccccc1)Nc1nccs1	esBAF inh 59.5
CC1=Nc2cc(C(=O)O)ccc2Sc2c(C)ccc(C)c21	Vif imaging 69 (no result: esBAF inh)
CCOC(=O)c1cc(-c2ccccc2C)nn1Cc1cc(C)no1	esBAF inh 46
Cc1cccc2c1-c1sc(C(=O)Nc3cccnc3)cc1CO2	esBAF inh 49.8
O=C(COc1ccccc1[N+](=O)[O-])N(C1CCCCC1)C1CCS(=O)(=O)C1 (stereo unspecified)	none
O=C(CCn1nc(-c2ccccc2)c2ccccc2c1=O)N1CCN(c2ccccc2)CC1	none (no result: MITF act, PfHsp90 yeast 2)
CCCn1c(=N)c(C(=O)NCc2ccc3c(c2)OCO3)cc2c(=O)n3cccc(C)c3nc21	Vif imaging 93
CC(=O)OC[C@H]1O[C@@H](n2ncc(=O)[nH]c2=O)[C@H](OC(C)=O)[C@@H]1OC(C)=O	esBAF inh 48 (no result: MITF act, PfHsp90 yeast 2, Wnt bcat act)
